Assay results reported in ChEMBL document CHEMBL4513216, “Probing the Open Global Health Chemical Diversity Library for Multistage-Active Starting Points for Next-Generation Antimalarials” (ACS Infect Dis, 2020).
The campaign covered roughly 69,000 compounds. About 8,600 (12%) showed an effect of 50% or more. This excerpt belongs to a sample that is enriched for strong results.

test system: Plasmodium berghei; test: Screen against P. berghei liver stage (PbLuc), transformed with Luciferase, at 10uM; type: functional, HepG2; conditions: tested at 10 uM

Row | Compound | INHIBITION [%]
1 | O=C1CCC(=O)N1Cc1ccc(C(=O)N2CCCC2c2cccs2)cc1 (centres undefined) | -21.9
2 | Cc1noc(C(C)C)c1C(=O)NCC1CCCN1Cc1ccccc1 (centres undefined) | 24.1
3 | COC(=O)[C@H](CCSC)NC(=O)Cc1c(C)nn(-c2ccccc2)c1C | 5.58
4 | CC(Nc1nc(-c2ccncc2)nc2c1CCNC2)c1ccccc1 (centres undefined) | 46.3
5 | Cn1cc(-c2csc(N3CCSCC3)n2)cn1 | -42.1
6 | O=C(N1CCOCC1)N1CCc2ncnc(Oc3cccnc3)c2CC1 | 0.734
7 | CCOCCCNC(=O)CN(c1cc(C)cc(C)c1)S(C)(=O)=O | 34.2
8 | CCN1C[C@H]2C3(CCN(C(C)=O)CC3)CC[C@@]2(C(=O)N(C)C)C1 | 36.7
9 | CSCCNC(=O)C1CCC(=O)N(C2CCCC2)C1 (centres undefined) | 17.9
10 | Cc1ccc(CCN2CCC(N(C)Cc3noc(C4CC4)n3)C2)cc1 (centres undefined) | 27.9
11 | CCC(Nc1nc(C)nc2onc(C)c12)c1nc(C)c(C)s1 (centres undefined) | 70
12 | CC(C)c1ncc(CNC2(c3ccc(Cl)cc3)CC2)cn1 | -33.4
13 | CNC(=O)[C@H]1C[C@@H]2CN(S(=O)(=O)c3ccc(C)c(F)c3)C[C@@H]2N1C | 0.542
14 | CNC(=O)CN1CCO[C@H]2CN(C(=O)C3CC3)C[C@H]21 | -8.85
15 | COCC1CN(C(=O)c2ccco2)Cc2cn(C)nc21 (centres undefined) | -30.6
16 | CCOc1ccc(CNC(=O)N(C)Cc2ncnn2C)cc1C | 49
17 | O=C(C1NCCc2[nH]cnc21)N1CCC2(C=Cc3ccccc32)CC1 (centres undefined) | 53
18 | CCOc1ccc(CNCCCn2ccnc2)cc1Cl | -32.1
19 | CN1CCN(C(CNC(=O)c2ccc(Cl)cc2F)c2cccs2)CC1 (centres undefined) | 66.7
20 | Cc1noc(C(C)N2CCN(Cc3ccco3)CC2)n1 (centres undefined) | 34.7
21 | CCc1cc(N(C)Cc2cc[nH]n2)n2nc(C)c(C)c2n1 | 81.7
22 | COCC(=O)N1CCCC1c1nc(C)c2c(n1)N(CC(C)C)C(=O)CC2 (centres undefined) | -16.9

Row | Compound | INHIBITION [%]
23 | COCCc1noc(CN2CCOC(CN(C)C)C2)n1 (centres undefined) | 15.3
24 | CC(=O)N1C[C@H]2CCCN(Cc3ccc(C)o3)[C@H]2C1 | -3.58
25 | CC(C)Oc1ncc(C(=O)N2CCC(N(C)C)CC2)cc1Cl | 26.6
26 | Cc1cc(-c2cnc(N3CCSCC3)nc2-c2ccc(C)s2)on1 | 47.1
27 | COc1cccc(CC(=O)NC(C)c2nc3cccnc3n2C(C)C)c1 (centres undefined) | -17.7
28 | O=C1NCC(C(=O)Nc2ccc(=O)n(Cc3ccccc3Cl)c2)N1 (centres undefined) | 26.8
29 | COCCN1C[C@@H]2[C@@H](OC)CCN(S(=O)(=O)c3cccnc3)[C@@H]2C1 | 31.1
30 | CS(=O)(=O)NC[C@]12COC[C@H]1CN(C(=O)C1CCCCC1)C2 | 13.6
31 | O=C(c1cccnc1)N1CCCC2(CCN(c3ccsc3)C2=O)C1 (centres undefined) | -33.7
32 | Cc1nc(CCC(=O)NC2CCC2)cc(C2CCNCC2)n1 | 33.5
33 | CCOc1cc(CNCCCn2ccnc2)cc(Cl)c1OCC | 58.1
34 | O=C(c1cnc(-c2ccccn2)s1)N1CCCC1Cn1cccn1 (centres undefined) | -9.19
35 | CS(=O)(=O)Nc1ccc2c(c1)NC(=O)CC2c1cnn2cccnc12 (centres undefined) | -27.5
36 | O=C(c1cc(-c2ccccc2)nc2onc(C3CC3)c12)N1CC[C@H](O)C1 | 73
37 | Cc1ccc(N(CCC#N)C(=O)CCc2cccnc2)cc1C | 11.9
38 | CCNC(=O)[C@@H]1CCCN1[C@@H](C(=O)NC)C1CC1 | 51.9
39 | CSC(C)(C)CNC(=O)NC1CCN(CC(F)F)CC1 | 33.7
40 | O=C(CSCC1CC1)N1CCCN(Cc2ccc(F)cc2)CC1 | 23.9
41 | O=C(CC1=CCCCC1)N1CCC(Cn2cc(CCO)nn2)CC1 | 58.5
42 | Cn1ccc(C(=O)N2CCOC(c3ccc(C(N)=O)cn3)C2)n1 (centres undefined) | 22
43 | Cc1ccc(N(CC(=O)c2ccc(Br)cc2)C2=NCCCCC2)cc1 | 87.6
44 | O=C(Nc1cccc(C2SCCS2)c1)C1CCCN1c1nccs1 (centres undefined) | 50.7

Row | Compound | INHIBITION [%]
45 | CC(C)NC(=O)N1CCC2(COCc3cnc(N4CCOCC4)nc32)C1 (centres undefined) | -18.4
46 | CC(=O)CCC(=O)N1CCC2(CC1)N=C(CCC(C)C)NC2=O | -40.7
47 | COc1ccc(C2CCCN2c2cnccn2)c(OC)c1 (centres undefined) | 31.6
48 | CC(C)(CNc1cccc(Cl)c1)NC(=O)C1CCCN(CC(N)=O)C1 (centres undefined) | 69.9
49 | CN1CC(=O)N(c2ccsc2)CC12CCN(C(=O)c1cccn1C)C2 (centres undefined) | 19.4
50 | Cc1cccc(N2CCOCC3(C2)CN(c2ccccc2)C(=O)CO3)n1 (centres undefined) | 59.3
51 | Cc1cccc(CN2CCOCC2c2[nH]ncc2C)n1 (centres undefined) | 31.9
52 | COCc1cn(CC2CCN(Cc3cc(C)[nH]n3)CC2)nn1 | 26.7
53 | Cc1noc2ncnc(NC(CC(C)(C)C)c3cccnc3)c12 (centres undefined) | 23.5
54 | O=C(NC1CCC1)c1c2c(N3CCCC3)ncnc2n2ccccc12 | 46.2
55 | COc1ccccc1CC(=O)NC(CC(=O)O)c1ccc(F)cc1 (centres undefined) | 32.3
56 | N#Cc1ccc(CS(=O)(=O)NC(=O)COc2ccc3c(c2)CCC3)cc1 | -57.66
57 | Cc1cc(CNC(=O)N2CCN(c3nc(C)c(C)s3)CC2)no1 | 42.6
58 | Cc1nnc(CN2CCN(Cc3nccn3C)CC2)n1C | 59.3
59 | CCN(Cc1nccs1)Cc1cc(Cl)ccc1OC | 15.3
60 | CCN1C[C@H]2N(c3ncccn3)CCC[C@@]2(C(=O)NCC2CC2)C1 | 19.5
61 | CN(C)C(=O)N1C[C@H]2CC[C@@H](C1)N(Cc1ccc3nsnc3c1)C2 | 21.8
62 | COc1ccccc1N1CCN(c2nc(N)nc3[nH]cnc23)CC1 | 20.6
63 | Cc1nccn1C1CCCN(C(=O)c2cc(Cl)c3c(c2)OCO3)C1 (centres undefined) | -15.5
64 | CC(C)N1CCC(c2nccnc2Nc2cnccn2)CC1 | 23.9
